Screens (PubChem BioAssay)
The list is not random: actives were taken first. Their share in the collection is about 19%.
IL-1B inflam inh: qHTS for Inhibitors of Inflammasome Signaling: IL-1-beta AlphaLISA Primary Screen; THP-1 LPS/ATP IL-1B secretion, AlphaLISA, 16 h; hits give low values; activity change, % at 57.5 µM; actives 4.7% (n = 360,000); in the data active = activity change below about -50%; inconclusive = mostly about -30% to -49%
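THP-1 cells pretreated 1 hr with compounds (up to 57.5 uM final), then stimulated with LPS (250 ng/mL final) plus ATP (1.25 mM final); secreted IL-1B measured by AlphaLISA after 16 hr, decreased signal indicating inhibition.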
HT1080 IDH1KD tx: qHTS for induction of synthetic lethality in tumor cells producing 2HG: qHTS for the HT-1080-IDH1KD cell line. HT-1080 IDH1 knockdown viability, ATP luminescence, 48 h. Potency, µM (highest dose often 46.1 µM), without a hit: at the top dose activity, negative = toxicity, usual class: cytotoxic. actives 2% (n = 360,000);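 note: potency is the fitted concentration of half-maximal effect; 0% = DMSO wells and -100% = cell-free medium wells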
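HT-1080-IDH1KD cells (IDH1 knocked down), 750/well in RPMI with 5% FBS, treated with compound 48 h at 37 degrees C. Viability by CellTiter-Glo luminescence, normalised to DMSO and no-cell wells; concentration-response curves classed.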
HT1080-NT tox: qHTS for induction of synthetic lethality in tumor cells producing 2HG: qHTS for the HT-1080-NT fibrosarcoma cell line; HT-1080-NT fibrosarcoma viability, CellTiter-Glo ATP luminescence, 48 h; Potency, µM (series often up to 46.1 µM), without a hit: top-dose activity, negative = less viability, usual class: cytotoxic; actives 1.6% (n = 360,000); AID 686970, 2013;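 note: NT is the 2HG producing partner of a matched IDH1 knockdown line; potency is the fitted concentration of half-maximal effect; 0% = DMSO-treated cells and -100% = media-only wells without cells; nearly all actives have a fitted effect of over 55% in size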
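HT-1080-NT; 750 cells/well; 5% FBS RPMI; 48 h compound, 37 degrees C; CellTiter-Glo luminescence; curve fitting and curve-class assignment.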
DT40 TDP1 no CPT: qHTS for Inhibitors of human tyrosyl-DNA phosphodiesterase 1 (TDP1): qHTS in cells in absence of CPT. DT40 Tdp1-/- hTDP1 cells, no CPT, ATP luminescence, 48 h. Potency, µM (highest dose often 46.2 µM), without a hit: at the highest dose activity change, negative = growth inhibition, actives largely listed as inhibitors. actives 15% (n = 420,000). AID 686978, 2013; note: potency is the fitted concentration of half-maximal effect; nearly all actives have a fitted effect of over 55% in size
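Cells were dispensed at 400 per well, compounds added by pin tool, plates incubated ≥48 hr at 37 °C, then CellTiter-Glo added for 30 min at room temperature before luminescence reading. Line: DT40 Tdp1-/- complemented with hTDP1; camptothecin omitted.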
TDP1 cell CPT: qHTS for Inhibitors of human tyrosyl-DNA phosphodiesterase 1 (TDP1): qHTS in cells in presence of CPT; chicken DT40 Tdp1-/-;hTDP1 cells + 20 nM CPT, ATP luminescence, 48 h; Potency, µM (doses to about 46.2 µM), inactives show at the top dose activity change, negative = growth inhibition, most hits filed as inhibitors; actives 12% (n = 420,000); note: potency is the fitted concentration of half-maximal effect; nearly all actives have a fitted effect of over 55% in size
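Cell growth measured by CellTiter-Glo luminescence after a minimum 48 h, 37 C compound exposure with 20 nM CPT in Tdp1-knockout DT40 cells stably expressing hTDP1, seeded 400/well; qHTS titration format.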
* marks the source's active call; other numbers are inactive results; ? = inconclusive; . = no result shown; [ ] = remark or other dose. Unless noted, calls come from the whole dose curve; as a rule, active = well fitted curve in the direction sought with a large enough effect; inconclusive = small, poorly fitted or top-dose-only effect, or another doubt; inactive = no such curve, though single readings can be large; an effect the other way counts as inactive or inconclusive. Unless noted, % is set by controls: 0 for no effect and ±100 for the full control effect.

SMILES	IL-1B inflam inh	HT1080 IDH1KD tx	HT1080-NT tox	DT40 TDP1 no CPT	TDP1 cell CPT
N[C@H](CCP(=O)(O)O)C(=O)O	.	.	.	6%	2%
COc1ccccc1N1CCN(Cc2ccc(F)cc2)CC1	4	-8%	1%	-29%	-24%
CCCCSc1nc2c(cnn2-c2ccccc2)c(=O)n1N	-51*	-16%	1%	?	-27%
CCCCn1c(O)c(C=NCCCn2ccnc2)c(=O)[nH]c1=O	10	0%	-6%	1%	-11%
COc1cc2[nH]c(=O)n(CCCCCC(=O)N3CCN(c4cccc(C(F)(F)F)c4)CC3)c(=O)c2cc1OC	.	.	.	6.5µM*	?
CC[C@H]1C2C[C@H]3[C@@H]4N(C)c5ccccc5C45C[C@H](C2[C@H]5O)N3[C@@H]1O (some centres undefined)	8	-3%	3%	-23%	?
COc1ccc(S(=O)(=O)N(C)C[C@H]2OCCCC[C@H](C)Oc3ccc(N(C)C)cc3C(=O)N([C@H](C)CO)C[C@@H]2C)cc1	27	-5%	-12%	?	?
Nc1c(C(=O)NCCc2ccccc2)c2nc3ccccc3nc2n1CCN1CCOCC1	-86*	?	18µM*	16µM*	21µM*
Cc1ccc(-c2nc3ccccc3c(=O)n2-c2ccc(O)cc2)cc1	48	2%	0%	4.1µM*	2.6µM*
CN(c1ccccc1)S(=O)(=O)c1cccc(C(=O)N2CCN(c3ccccn3)CC2)c1	-12	0%	-6%	16µM*	18µM*
O=C(Cc1ccc(N(CCCl)CCCl)cc1)NC(Cc1ccc(Cl)cc1)C(=O)O (centres undefined)	0	9%	15%	?	?
COc1ccccc1Cc1c(-c2ccc(C)cc2)nc2cc(C)c(Br)c(C)n12	38	-18%	-19%	16µM*	21µM*
COC(=O)c1cn(S(=O)(=O)c2ccccc2)c2ccccc12	-2	-5%	-7%	26µM*	?
COc1ccc(OC)c(C(O)C(C)N)c1 (centres undefined)	15	13%	30%	-3%	10%
COC(=O)C1=C(C)NC(C)=C(C(=O)OCC(C)=O)C1c1ccccc1[N+](=O)[O-] (centres undefined)	.	.	.	12µM*	19µM*
FC(F)(F)c1ccc2c(c1)N(CCCN1CCN(CCCl)CC1)c1ccccc1S2	-116*	?	?	8.2µM*	8.2µM*
CC1(C)S[C@@H]2[C@H](N)C(=O)N2[C@H]1C(=O)O	.	.	.	-5%[9.04 µM]	-8%[9.04 µM]
c1cncc([C@H]2CCCCN2)c1	.	.	.	-14%	2%
CCCCC/C=C\C/C=C\CCCCCCCC(=O)NCCO	.	.	.	-2%[4.12 µM]	3%[4.12 µM]
C[C@H]1O[C@@H](O[C@H]2[C@@H](O)C[C@H](O[C@H]3[C@@H](O)C[C@H](O[C@H]4CC[C@@]5(C)[C@H](CC[C@@H]6[C@@H]5CC[C@]5(C)[C@@H](C7=CC(=O)OC7)CC[C@]65O)C4)O[C@@H]3C)O[C@@H]2C)C[C@H](O)[C@@H]1O	-76*	0.15µM*	0.21µM*	0.3µM*	0.3µM*
CC(C(O)c1ccccc1)N(C)CCOC(c1ccccc1)c1ccccc1 (centres undefined)	.	.	.	15µM*	12µM*
COC(=O)C1=C(c2cccc(OCc3ccccc3)c2)C[C@@H]2CC[C@H]1N2C(=O)NCCCc1ccccc1	0	-9%	-9%	?	?
O=C(c1ccco1)c1cn(Cc2ccccc2Cl)c2ccccc12	-16	?	5%	?	18µM*
Nc1cnn(-c2ccccc2)c(=O)c1Cl	26	0%	1%	16%	7%
COC(=O)C1=C(c2ccc(F)cc2OCc2ccccc2)C[C@@H]2CC[C@H]1N2C(=O)NC1CCN(Cc2ccccc2)CC1	?	-24%	-23%	23µM*	8.2µM*
SMILES	IL-1B inflam inh	HT1080 IDH1KD tx	HT1080-NT tox	DT40 TDP1 no CPT	TDP1 cell CPT
[O]=[Sb]([OH])([OH])[c]1ccccc1	.	.	.	-6%	3%
N#CC1c2ccccc2-n2nncc2CN1C(=O)c1ccccc1F (centres undefined)	2	23%	22%	-22%	-16%
CN(C)P(=O)(NC(=O)c1cccn1C)N(C)C	-29	-2%	-4%	-1%	1%
Cn1c(=O)oc2cc(S(=O)(=O)N3CCCC(C(=O)N4CCN(c5cccc(Cl)c5)CC4)C3)ccc21 (centres undefined)	.	.	.	8.2µM*	9.2µM*
Clc1ccc(Cl)cc1	.	.	.	-7%	-10%
CC(Cc1ccccc1Sc1ccccc1O)N(C)C (centres undefined)	-6	?	?	12µM*	?
O=C(c1ccncc1)N1CCC[C@@]2(CCN(Cc3nccs3)C2)C1	.	.	.	-23%	10%
CC(C)Oc1cc(-n2c(=S)[nH]c3ccccc3c2=O)c(Cl)cc1Cl	29	?	-27%	16µM*	?
Cc1ccc([C@H]2C[C@@H](O)[C@H](n3cc(COC(=O)c4ccccc4)nn3)CN2C(=O)C2CCCCC2)cc1	-26	0%	0%	?	-23%
CC(=O)Nc1cc(-c2cccc(C(=O)N(C)C)c2)cn2c(-c3cccc(C(F)(F)F)c3)cnc12	-20	-29%	?	16µM*	18µM*
CCC1=CCN(CCc2c(C)[nH]c3ccccc23)CC1	-8	0%	2%	0.58µM*	2%
Cc1nc2ccccc2c(=O)n1-c1ccc(Cl)cc1[N+](=O)[O-]	0	5%	-1%	?	?
COCCN1Cc2cc(=O)n3c([nH]c4ccccc43)c2C1=N	-6	0%	-5%	-21%	-22%
C[C@@H]1[C@H](O)[C@@H](C)/C=C/C=C/CC/C=C/C=C/C=C/C=C/[C@H](O[C@H]2O[C@@H](C)[C@H](O)[C@@H](N)[C@H]2O)CC2O[C@](O)(C[C@@H](O)[C@H](O)CC[C@@H](O)C[C@@H](O)C[C@@H](O)CC(=O)O[C@H]1C)C[C@H](O)[C@H]2C(=O)O	.	.	.	-24%	-8%
COc1ccc2c3c1O[C@H]1[C@H](O)CC[C@H]4[C@@H](C2)N(C)CC[C@@]341	.	.	.	11%[92.5 µM]	10%[92.5 µM]
O=c1c2ccccc2nc(Cc2ccccc2)n1-c1ccccc1O	-27	-1%	-29%	-20%	-6%
C[C@@H]1OC(=O)[C@H]2C[C@H]3CCCC[C@@H]3[C@@H](/C=C/[C@H]3CCC[C@H](C)N3C)[C@@H]12	.	.	.	?	-6%
